Many of the other results were omitted from the sample, so hits are more common in it than they were.
PNC assembly inh: inhibitors of perinucleolar compartment assembly; PC3M PTB-GFP, PNC prevalence imaging, 16 h; hits give low values; activity change (PNC), negative = inhibition, % at 10 µM; 140,000 tested, 3.1% active; AID 2417;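 active = readout at or below -70, meaning at least 70% loss of cells showing the perinucleolar compartment, a nuclear body marking cancer cells; inconclusive = readout between -30 and a set limit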;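 also: plate controls were DMSO wells for no effect and camptothecin positive control wells for full effect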
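PC3M cells stably expressing PTB-GFP, 750–1000 cells/well, treated 16 h at 37 °C with compound (23 nl of library stock), in duplicate. After paraformaldehyde fixation and Hoechst stain, imaged at 20x; PNC prevalence scored by image analysis.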
IMPase Li inh: IMPase inhibition in cells with lithium potentiation; CHO-M1 cells, IP1 TR-FRET (IP-One), carbachol + lithium; Potency, µM (titrated, usually from 59.4 µM), inactives show at the top dose activity, negative = IMPase inhibition, hits mostly inhibitors; 210,000 tested, 0.35% active; AID 1457;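 also: IP1 builds up when IMPase is blocked and the TR-FRET signal falls; potency is read from the fitted curve at half-maximal effect; plate controls were basal vehicle for no effect and high inhibitor control for full effect; nearly all actives have a fitted effect of over 50% in size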
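Readout is a homogeneous TR-FRET IP1 immunoassay (Ex 320, Em 665 and 620), where raised cytosolic IP1 lowers signal. Cells were CHO-M1 treated 30 min at 37C with test compounds plus a little lithium; AC50 values came from Hill-equation fitting.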
IMPase cell inh: cell-permeable inhibitors of inositol monophosphatase (IMPase); inhibition (IP1 accumulation), % at 46.1 µM; P97697; 120,000 tested, under 10 active; CHO-M1 cells, IP1 accumulation, HTRF TR-FRET ratio; active = well fitted curve in the direction sought with a large enough effect in the signal ratio, not every such curve was filed as active; inconclusive = small, poorly fitted or top-dose-only effect, or a change in a side signal; inactive = no such curve, though single readings can be large or run the other way; the % refers to the signal ratio;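 also: cells stimulated with carbachol in lithium chloride buffer; plate controls were DMSO basal wells for no effect and reference inhibitor wells for full effect; higher means more IMPase inhibition seen as more IP1 and lower FRET ratio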
Target sequence (P97697 whole entry, looked up): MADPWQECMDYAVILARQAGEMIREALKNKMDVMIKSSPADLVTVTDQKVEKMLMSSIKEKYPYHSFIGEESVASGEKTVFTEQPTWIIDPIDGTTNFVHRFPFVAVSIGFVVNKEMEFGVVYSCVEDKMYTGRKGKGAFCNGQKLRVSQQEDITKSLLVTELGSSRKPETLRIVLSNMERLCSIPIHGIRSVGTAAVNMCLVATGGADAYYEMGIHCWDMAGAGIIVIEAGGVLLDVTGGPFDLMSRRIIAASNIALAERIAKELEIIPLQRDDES
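In this qHTS, compounds (final up to 46 uM) act on CHO-M1 cells that are then activated through the M1 receptor with carbachol, in pH 7.4 buffer containing 50 mM LiCl, for 30 min. IP1 accumulation is quantified by the IP-One immunoassay.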
12-hLO inh: blocks human 12-lipoxygenase activity. P18054. purified 12-hLO, xylenol orange hydroperoxide absorbance. Potency, µM (titrated, usually from 57.1 µM), inactives show at the highest dose activity change, negative = inhibition, hits mostly inhibitors. 150,000 tested, 0.12% active; also: potency is read from the fitted curve at half-maximal effect; nearly all actives have a fitted effect of over 55% in size
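150 nM 12hLO, 25 mM Hepes pH 7.0 + 0.01% Triton X-100; cpd preinc 15 min RT; 40 uM arachidonic acid, 30 min RT; Fe-XO 30 min; A573/A405 ratio as read-out.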
ALOX15B inhib: inhibitors of human 15-lipoxygenase 2 (ALOX15B); O15296; purified 15hLO-2, xylenol orange hydroperoxide absorbance; Potency, µM (highest dose often 57.1 µM), for the others: at the highest dose activity change, negative = inhibition, most hits filed as inhibitors; 110,000 tested, 0.56% active; also: potency is read from the fitted curve at half-maximal effect; nearly all actives have a fitted effect of over 60% in size
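Read-out: hydroperoxide product oxidises ferrous iron, measured as xylenol orange complex via the 573-to-405 nm absorbance ratio after 30 min. Reaction: 50 nM enzyme, 15 min compound preincubation, 45 uM arachidonic acid, 90 min RT, Hepes pH 7.5 with Triton X-100.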
An asterisk follows results filed as active; ? = inconclusive; . = no result given; [ ] = dose if it differs, or a comment. Unless noted, calls follow the shape of the dose curve; as a rule, active = well fitted curve in the direction sought with a large enough effect; inconclusive = small, poorly fitted or top-dose-only effect, or another doubt; inactive = no such curve, though single readings can be large; an effect the other way counts as inactive or inconclusive. Unless noted, % is scaled to controls: 0 for no effect and ±100 for the full control effect.

SMILES	PNC assembly inh	IMPase Li inh	IMPase cell inh	12-hLO inh	ALOX15B inhib
Cc1cc(C(=O)Nc2cccc([N+](=O)[O-])c2)c(C)o1	-109*	-8%	.	-2%	.
O=C1C2=C(Nc3cc([N+](=O)[O-])ccc3N2)O[C@@H]1c1ccc([C@H]2OC3=C(Nc4ccc([N+](=O)[O-])cc4N3)C2=O)cc1	.	5%	.	-16%[11.4 µM]	-5%[11.4 µM]
Cc1ccccc1CN(C)C(C)C(=O)Nc1ccccc1F (stereo not given)	.	15%	.	.	.
O=C(/C=C/Nc1ccccc1F)c1ccc(Br)cc1	-115*	1%	.	2%	.
O=C(O)CP(=O)(O)O	20	9%	-1	0%	-3%[11.4 µM]
Cc1c(NC(=O)C(C)OC(=O)c2cc(Cl)nc(Cl)c2)c(=O)n(-c2ccccc2)n1C (stereo not given)	-10	0%	.	1%	.
CC(=O)c1sc(-c2ccc(Cl)cc2)nc1C	.	5%	.	.	.
CC(=O)OCCC(C)CCC=C(C)C (stereo not given)	.	-5%	.	1%	7%
CC(NC(=O)Nc1ccc(Cl)cc1)C(c1cccs1)N1CCOCC1 (stereo not given)	-19	26%[38.3 µM]	-5	0%	1%
O=C(O)C1Cc2ccccc2CN1C(=O)c1ccccc1 (stereo not given)	-97*	9%[38.3 µM]	-4[1.84 µM]	-1%	-3%[11.4 µM]
CC[n+]1ccc(C[n+]2ccccc2)c2ccccc21	-82*	3%	.	?	.
COc1ccc(C2NC(=O)CS2)cc1 (stereo not given)	-100*	2%	4	-2%	.
O=C(NC(=S)Nc1ccc2oc(-c3ccncc3)nc2c1)c1ccccc1F	.	5.6µM*	.	.	.
COc1cccc(-c2ccc(C#N)c(SCC(=O)NCCc3cccc(Cl)c3)n2)c1	68	11µM*	-20	3%	.
Oc1ccc(Cl)cc1C1=Nc2ccccc2N=C(c2ccco2)C1	-100*	?	8	1%	.
CCOc1nc(-c2ccccc2)ccc1-c1noc(-c2ccco2)n1	-100*	5%	-7	-2%	.
CCC1(C)Cc2c(sc3nc(SCC(=O)O)[nH]c(=O)c23)CO1 (stereo not given)	-102*	-1%	1	-2%	6%
CN1/C(=C\C=C(/C#N)C(=O)Nc2ccccc2F)C(C)(C)c2ccccc21	-83*	-4%	.	6%	.
CCCN1CNC(=S)N(c2cc(C)ccc2C)C1	-100*	4%	-5	5%	.
O=C(O)c1ccc(NS(=O)(=O)c2cccc3ccccc23)cc1	.	.	.	2%	.
N#Cc1cccc(Cn2nnc(-c3ccccc3)n2)c1	6	29%[38.3 µM]	8	-2%	-2%
CCCOC(=O)CSC1=C(C#N)C(c2ccccc2OC)C(C#N)C(=O)N1 (stereo not given)	-97*	24%[38.3 µM]	-9	-19%	-4%
CNc1ccc(Br)cc(C(=O)/C=C/c2cc(OC)ccc2OC)c1=O	18	23%	10	-28%	.
S=c1nc[nH]c2c1[nH]c1ccccc12	?	4.5µM*	?	3%	-25%
CN(C)CCN1C(=O)C(O)=C(C(=O)c2cc3ccccc3o2)C1c1ccc(N(C)C)cc1 (stereo not given)	-119*	5%	0	3%	.
SMILES	PNC assembly inh	IMPase Li inh	IMPase cell inh	12-hLO inh	ALOX15B inhib
CC(C)n1c(=N)c(C(=O)NCc2cccnc2)cc2c(=O)n3ccccc3nc21	.	.	-3	.	.
CC(C)COP(=O)(CNC(=O)CN1C(=O)c2ccccc2S1(=O)=O)OCC(C)C	-82*	4%	.	0%	.
COc1cc(C)ccc1OCCn1c(-c2ccc(Cl)cc2)nc2ccccc2c1=O	.	.	12	.	.
CCOc1ccc(CN2CCN(S(=O)(=O)c3ccc(Cl)cc3)CC2)cc1	.	.	-4	.	.
CN1/C(=C\C(=S)NC(=O)c2cccc(Br)c2)C(C)(C)c2ccccc21	-18	.	-6	14µM*	.
COc1ccc2nc3oc(C(=O)N4CCN(c5cccc(Cl)c5)CC4)cc3cc2c1	-87*	13%	11	2%	5%
COC(=O)C(Cc1c[nH]c2ccccc12)NC(=O)COc1ccc(Cl)cc1Cl (stereo not given)	.	.	-3	.	.
COc1ccc(C2(CNC(=O)/C=C/c3ccco3)CCCC2)cc1OC	21	-2%[38.3 µM]	5	-14%	-14%
Cc1cc(C)c(NC(=O)COc2ccc3c(C)cc(=O)oc3c2)c(C)c1	.	.	2	.	.
NC(=O)C1C(c2ccccc2)=C1c1ccccc1	-127*	8%[38.3 µM]	8	-1%	0%
COc1ccc(Nc2ccnc(Nc3ccc(OC)cc3)n2)cc1	-93*	11%	.	-2%	.
N#Cc1ccc(CN2CCC3(CC2)CCN(S(=O)(=O)c2ccccc2)CC3)cc1	.	44%	.	4%	36%
CCOc1ccc(OCC)c(NS(=O)(=O)c2ccc3c(c2)CCN3C(=O)C2CCC2)c1	-85*	25%[38.3 µM]	-2	-2%	0%
CC(=O)NC(Cc1c[nH]c2ccccc12)C(=O)OCC(=O)Nc1cc(C)on1 (stereo not given)	-92*	27%[38.3 µM]	5[1.84 µM]	0%	6%[11.4 µM]
O=C(NNC(=O)c1cccnc1SCc1cccc([N+](=O)[O-])c1)c1ccc(F)cc1	-87*	10%	-8	-3%	.
CC(=O)N1CCc2cc(S(=O)(=O)Nc3cccc(C(F)(F)F)c3)ccc21	-3	6%[38.3 µM]	6	-1%	-10%
Oc1c(Cl)cc(C(c2cc(Cl)c(O)c(Cl)c2)C(c2cc(Cl)c(O)c(Cl)c2)c2cc(Cl)c(O)c(Cl)c2)cc1Cl	.	-4%	.	-29%[11.4 µM]	4µM*
CN1/C(=C\C=C2/C(=O)Oc3ccccc3C2=O)C(C)(C)c2ccccc21	-91*	-5%	.	-3%	.
COc1ccc(NC(=O)CSc2nc(-c3cc(OC)c(OC)c(OC)c3)[nH]c2-c2ccc(F)cc2)cc1	.	.	28	.	.
Cc1ccccc1C(=O)NN(C)c1nc2ccccc2nc1C(F)(F)F	31	5.6µM*	3	9%	.
CN(C)c1nc(OCCNC(=O)Nc2ccccc2)nc(N2CCOCC2)n1	1	19%[38.3 µM]	-5	6%	-4%
CC1(C(=O)NC2CCCC2)CCC(=O)N1Cc1ccccc1Cl (stereo not given)	-88*	14%[38.3 µM]	1	5%	3%
Cc1cn2c(=O)c3ccccc3nc2n2c(=O)c3ccccc3nc12	.	5%	.	.	.

Screening data deposited in PubChem by National Center for Advancing Translational Sciences (NCATS).
